{"source": "PubChem BioAssay", "note": "Values without a mark were called inactive. The rule behind the calls is not given here."}
{"target": "Pantothenate synthetase (Mycobacterium tuberculosis (strain ATCC 25618 / H37Rv)) (UniProt P9WIL5)", "sequence (P9WIL5 whole entry, looked up)": "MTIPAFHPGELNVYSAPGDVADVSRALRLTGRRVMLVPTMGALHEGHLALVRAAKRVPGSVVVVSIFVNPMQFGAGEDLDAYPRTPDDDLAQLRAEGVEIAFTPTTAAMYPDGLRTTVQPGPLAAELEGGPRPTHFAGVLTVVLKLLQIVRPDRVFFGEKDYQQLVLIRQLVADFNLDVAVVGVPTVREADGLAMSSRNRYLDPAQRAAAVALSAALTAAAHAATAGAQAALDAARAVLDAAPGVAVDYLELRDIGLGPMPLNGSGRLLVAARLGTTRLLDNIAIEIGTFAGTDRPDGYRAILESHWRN", "assay": "Recombinant Mtb pantothenate synthetase (PanC) inhibitors, coupled enzyme, confirmatory (AID 375);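 note: 0% = full reaction with vehicle and 100% = no enzyme background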", "conditions": "coupled enzyme assay; at 10 µM, active compounds read high", "units": {"inhibition": "%"}}
{"smiles": "CN(C)c1ccc(/C=C/C(O)=C2/C(=O)N(C)C3(C)CC2c2ccccc2O3)cc1", "note": "(configuration not stated)", "inhibition": 0}
{"smiles": "CCOc1ccc(-c2nc(S(=O)(=O)c3ccccc3)c(NCc3cccnc3)o2)cc1", "inhibition": 0}
{"smiles": "C=CCn1c(SCC(=O)NC2CCCCC2)nnc1-c1sc(N)nc1C", "inhibition": 7}
{"smiles": "Clc1cc2c(c(Cn3cnc4ccccc43)c1)OCOC2", "inhibition": 0}
{"smiles": "O=C(CNC1CCCCCC1)Nc1ccc(S(=O)(=O)NC2CC2)cc1", "inhibition": 2}
{"smiles": "COC(=O)c1ccnc(/C=N/O)c1", "inhibition": 6}
{"smiles": "Cc1c(C(=O)NCc2ccccn2)oc2ccccc12", "inhibition": 0}
{"smiles": "COc1ccc2c(c1OC)C(=O)OC2C1c2c(cc3c(c2OC)OCO3)CCN1C", "note": "(configuration not stated)", "inhibition": 0}
{"smiles": "Cn1c2ccc(F)cc2c2ncn(CCN3CCOCC3)c(=O)c21", "inhibition": 6}
{"smiles": "O=c1[nH]c(/C(=N\\O)c2ccccc2)no1", "inhibition": 0}
{"smiles": "CCN(CC)C(=O)CN(c1cc(Cl)ccc1OC)S(C)(=O)=O", "inhibition": 0}
{"smiles": "CC(C)Oc1ccc(-c2nn(-c3ccccc3)cc2/C=c2\\sc3ncnn3c2=O)cc1", "inhibition": 0}
{"smiles": "CCOC(=O)N1CCC(NC(=O)c2cc(C(=O)NC3CCCC3)ccc2CO)CC1", "inhibition": 1}
{"smiles": "CCc1nnc(NC(=O)CSc2nnc(-c3ccc(OC)cc3)n2C)s1", "inhibition": 0}
{"smiles": "Nc1nc(CN2CCN(Cc3ccc4c(c3)OCO4)CC2)nc(Nc2ccccc2)n1", "inhibition": 0}
{"smiles": "COc1ccc2c(c1)C(=O)N(c1ccccc1OC)C(=O)C2", "inhibition": 0}
{"smiles": "O=C1CC(c2cccc(Cl)c2)Cc2nc(N3CCN(c4ccccc4)CC3)ncc21", "note": "(configuration not stated)", "inhibition": 0}
{"smiles": "O=C1c2oc3ccccc3c(=O)c2C(c2cccnc2)N1Cc1ccco1", "note": "(configuration not stated)", "inhibition": 0}
{"smiles": "COc1ccc(OC)c(C2=NOC(C(=O)NCCN3CCOCC3)C2)c1", "note": "(configuration not stated)", "inhibition": 0}
{"smiles": "Cc1ccccc1N1C(N)=NC(N)=NC1(C)C", "inhibition": 0}
{"smiles": "CC12CN3CCN(CC(C3)C1(O)CN1CCCCC1)C2", "note": "(configuration not stated)", "inhibition": 0}
{"smiles": "CC(=O)NC(CCS(C)(=O)=O)C(=O)Nc1cccc2ccccc12", "note": "(configuration not stated)", "inhibition": 0}
